Each structure is given as a SMILES string. In all, about 420,000 compounds went through this assay and about 64,000 (15%) were called active. Roughly 27% stayed inconclusive and do not appear here. The call rests on the fitted dose curve; in most records, active means well fitted inhibition curve with a large enough effect; inconclusive means small, poorly fitted or top-dose-only effect; inactive means flat fitted curve, though single readings scatter. Only a sample is shown. Where a call stands in place of a potency, no number is given.
Potency means the concentration at half of the fitted maximal effect.

This assay in a line: qHTS for Inhibitors of human tyrosyl-DNA phosphodiesterase 1 (TDP1): qHTS in cells in absence of CPT. Further: nearly all actives have a fitted effect of over 55% in size. Particulars: DT40 Tdp1-/- hTDP1 cells, no CPT, ATP luminescence, 48 h; activity change, negative = growth inhibition: at 46.2 µM (top of the series). In a few lines: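 Readout: luminescence from CellTiter-Glo after 30 min in the dark at RT. Cells: DT40 Tdp1-/- with stable hTDP1, 400/well. Exposure: compounds alone, ≥48 hr, 37 °C.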
(In qHTS, concentration-response curves come from the screen itself.)
Take `O=C(Cn1nnc(-c2ccc3c(c2)OCO3)n1)NCc1ccco1`: the Potency result was “inactive”.

`NS(=O)(=O)c1ccc(N2C(=O)C3C4CC(C(Br)C4Br)C3C2=O)cc1` (stereo unspecified): the Potency result is “inactive”.

With `c1ccc(-c2cn3cccnc3n2)cc1`, the Potency entry was “inactive”.

As for `Fc1ccc(OCc2nn3c(Cn4nnc5ccccc54)nnc3s2)cc1`, the Potency result is “inactive”.

Take `O=C(NCc1ccco1)C1CCCN1S(=O)(=O)c1ccccc1C(F)(F)F` (stereo unspecified): the Potency entry is “inactive”.

As for `COc1ccccc1C(=O)NC(=S)Nc1ccc(N2CCOCC2)cc1`, the Potency is 0.206 µM (active).

`O=C(O)/C=C/c1cn(Cc2ccccc2)nc1-c1cccs1`: the Potency entry was “inactive”.

As to `O=C(NCCC1=CCCCC1)c1ccc(-n2cncn2)cc1`, the Potency entry was “inactive”.

For the compound `O=C(c1ccc(CN2CCOCC2)cc1)N1CCN(c2ccccc2F)CC1`, the Potency entry is “inactive”.

`Cc1ccc(N(Cc2cc(=O)[nH]c3ccccc23)C(=O)CCl)cc1`: the Potency was 2.31 µM (active).

`COc1ccc(C(=O)OCC(=O)Nc2cccc(C(C)=O)c2)cc1OC`: the Potency entry is “inactive”.

Regarding `CCCC(=O)C1=C(N(C)c2ccccc2)CC(C)(C)C(C(=O)OC)C1=O` (stereo unspecified), the Potency entry is “inactive”.

With `NC(=O)C1CCCN(CC(=O)N2CCN(c3ccccc3)CC2)C1` (stereo unspecified), the Potency result was “inactive”.

For `CCOC(=O)c1c(S(=O)(=O)N2CCC(C(=O)NCc3ccccc3OC)CC2)c(C)n(C)c1C`, the Potency entry is “inactive”.

Regarding `COc1cccc(CNC(=O)c2n[nH]c3ccccc23)c1`, the Potency was 16.4 µM (active).

Regarding `COC(=O)CN1C(=O)[C@H]2[C@@H](/C=C/c3ccccc3)N3C(=O)CN(CC4CC4)C(=O)[C@@]3(Cc3ccccc3)[C@H]2C1=O`, the Potency result was “inactive”.

Consider `O=C(Cc1ccccc1Cl)N1CCN(c2ccccn2)CC1`, for which the Potency entry was “inactive”.

For the compound `COc1cccc(CNC(=O)C(NS(=O)(=O)c2ccc3nc(C)sc3c2)C(C)C)c1` (stereo unspecified), the Potency result is “inactive”.

As to `Nc1nonc1-c1nc2ccccc2n1CCC(=O)O`, the Potency result is “inactive”.

For the compound `COc1ccc(C2=NOC3(CC(=O)N(c4ccc(Cl)cc4)C3=O)C2)c(OC)c1` (stereo unspecified), the Potency result was “inactive”.

For `CCOC(=O)C1CCN(c2ccc(C(=O)O)cc2[N+](=O)[O-])CC1`, the Potency result is “inactive”.

As for `CC(=O)Nc1cc(C(=O)O)ccc1S(=O)(=O)c1ccc(Cl)cc1`, the Potency result is “inactive”.

`CC1CCN(S(=O)(=O)c2ccc3c(c2)n(C)c(=O)n3C)CC1`: the Potency result was “inactive”.

As to `CC(C(=O)NCCc1ccc(S(N)(=O)=O)cc1)N1C(=O)CC(C)(C)Sc2ccccc21` (stereo unspecified), the Potency result is “inactive”.

In the case of `Cc1ccc(-n2nc3ccc(NC(=O)/C=C/c4ccco4)cc3n2)cc1C`, the Potency was 18.4 µM (active).

For `O=C(Nc1ccc(S(=O)(=O)Nc2ncccn2)cc1)c1cncc(Br)c1`, the Potency entry was “inactive”.

Take `O=c1onc(-c2cccs2)n1Cc1ccccc1`: the Potency entry was “inactive”.

On to `COc1ccc(CNC(=O)c2cc3c(=O)n4ccccc4nc3n(CC3CCCO3)c2=N)cc1` (stereo unspecified), for which the Potency entry was “inactive”.

Turning to `O=C(Nc1ccc([N+](=O)[O-])cc1)C1(c2ccccc2)CCOCC1`, the Potency entry is “inactive”.

Turning to `CCOC(=O)c1cnn(Cc2ccccc2Cl)c1N`, the Potency result is “inactive”.

For the compound `CCOc1ccc2nc(NCCNS(=O)(=O)c3ccccc3)c(C#N)cc2c1`, the Potency entry was “inactive”.

As for `Cc1ccc(C2=C/C(=C\c3cccnc3)C(=O)O2)cc1`, the Potency entry was “inactive”.

In the case of `COc1cccc(CNCc2c(C(=O)O)n(Cc3ccc(C)cc3)c3cc(C)ccc23)c1OC`, the Potency is 16.4 µM (active).

With `C(=N\n1cnnc1)/c1cccnc1`, the Potency entry was “inactive”.

Take `O=C(CN1CCc2cc3c(cc2C1)OCCCO3)Nc1ccccc1`: the Potency is 25.9 µM (active).

Consider `CCCCCn1c(=O)[nH]c2cc(C(=O)NCCCN3CCCCC3C)ccc2c1=O` (stereo unspecified), for which the Potency result is “inactive”.

For `CCCCn1c(N)c(N(CC)C(=O)c2ccc(N(C)S(=O)(=O)c3ccc(C)cc3)cc2)c(=O)[nH]c1=O`, the Potency entry was “inactive”.

On to `COc1cccc(C(=O)Nc2ccc(N3CCCC3)cc2)c1`, for which the Potency is 8.2 µM (active).

As for `CC(C)(C)C(=O)COC(=O)c1cc(S(=O)(=O)N2CCCCC2)ccc1N1CCOCC1`, the Potency entry was “inactive”.

For the compound `CCOC(=O)c1c(C)[nH]c2c1-c1ccccc1C(=O)C2=O`, the Potency was 0.651 µM (active).

As for `Cc1c(NC(=O)c2coc(=O)c(Br)c2)c(=O)n(-c2ccccc2)n1C`, the Potency is 4.11 µM (active).

Regarding `CCN1N=C(c2ccccc2)CCC1=O`, the Potency entry was “inactive”.

As to `CCOC(=O)N1CCN(C(=O)c2ccccc2N(Cc2ccccc2)S(=O)(=O)c2ccc(OC)cc2)CC1`, the Potency is 3.26 µM (active).

For `CC(=O)NS(=O)(=O)c1ccc(NC(=O)C2C3C=CC(C3)C2C(=O)O)cc1` (stereo unspecified), the Potency result is “inactive”.

Regarding `CCn1c(SCC(=O)Nc2nccs2)nnc1-c1ccco1`, the Potency entry was “inactive”.

With `O=C(NCc1ccccc1)C(=O)NCC(c1ccco1)S(=O)(=O)c1ccc(Cl)cc1` (stereo unspecified), the Potency was 18.4 µM (active).

On to `CC=CCn1c(SCCCc2ccccc2)nc2c1c(=O)[nH]c(=O)n2C`, for which the Potency is 20.6 µM (active).

On to `Cc1cccc(C(=O)Nc2nnc(S(=O)(=O)N3CCCCCC3)s2)c1`, for which the Potency result was “inactive”.

As to `O=C(O)C1CCCN1S(=O)(=O)c1ccc2c(c1)CCC2` (stereo unspecified), the Potency entry was “inactive”.

Regarding `CC(C)CC1(C)NC(=O)N(CC(=O)Nc2ccc3c(c2)OCCO3)C1=O` (stereo unspecified), the Potency result is “inactive”.

`COc1ccccc1OCCC(=O)OCC(=O)NC(=O)NC(C)(C)C`: the Potency result is “inactive”.

`COc1ccccc1C(=O)NCCC(=O)NC1=NCCS1`: the Potency entry was “inactive”.

As for `CN1CCN(C(=O)CCc2ncc(C(F)(F)F)cc2Cl)CC1`, the Potency entry was “inactive”.

In the case of `O=C(Nc1c(Cl)cccc1Cl)C1CCC1`, the Potency entry is “inactive”.

For `CCn1c2ccccc2c2nnc(SCC(=O)O)nc21`, the Potency result was “inactive”.

Regarding `O=C(O)C1CCC(CNS(=O)(=O)c2ccc(Br)cc2)CC1` (stereo unspecified), the Potency result was “inactive”.

Turning to `O=C(NC(=S)Nc1ccc(S(=O)(=O)N2CCOCC2)cc1)c1ccccc1[N+](=O)[O-]`, the Potency result is “inactive”.

As for `COc1ccc(C(C)NC(=O)C2CCCC2)cc1` (stereo unspecified), the Potency result was “inactive”.

Turning to `CN(Cc1ccccc1)C(=O)c1ccc(NC2=NC3CS(=O)(=O)CC3S2)cc1` (stereo unspecified), the Potency result was “inactive”.

As to `Cc1nnsc1C(=O)Nc1cccc(Cl)c1C`, the Potency result was “inactive”.

For the compound `CCOC(=O)N1CCN(C(=O)c2ccc3c(c2)N(Cc2ccc(C)cc2)CCS3)CC1`, the Potency was 23.1 µM (active).

As to `COC(=O)C[C@H]1C[C@@H]2c3cc(N(C)C)ccc3O[C@@H]2[C@H](CO)O1`, the Potency result is “inactive”.

As to `COCCCNC(=O)CN1C(=O)CSc2ccc(S(=O)(=O)N3CCOCC3)cc21`, the Potency result was “inactive”.

For the compound `Cc1ccsc1C1C(C#N)=C(N)OC2=C1C(=O)CC(C)(C)C2` (stereo unspecified), the Potency result was “inactive”.

As to `CCOC(=O)CNc1nc(Cl)nc(Nc2ccccc2)n1`, the Potency result was “inactive”.

As to `CCOC(=O)C1=C(CNC2CCCCC2)NC(=O)NC1c1cc(C)ccc1C` (stereo unspecified), the Potency was 20.6 µM (active).

For `CCN1C(=O)[C@H]2[C@@H](c3ccc(C)cc3)N3C(=O)N(c4cccc(Br)c4)C(=O)[C@@]3(CC)[C@H]2C1=O`, the Potency result is “inactive”.

`CC(=O)c1ccc(N2C(=NC(=O)C(C)C)SC3CS(=O)(=O)CC32)cc1` (stereo unspecified): the Potency result is “inactive”.

Turning to `Cc1c(C)n(Cc2ccc(Cl)cc2)c2ccc(C(=O)N3CCN(c4ccccc4F)CC3)cc12`, the Potency is 23.1 µM (active).

As to `Cc1ccc(NC(=O)CN(C)C(=O)COC(=O)c2nccnc2N)cc1`, the Potency result was “inactive”.

Consider `CN(Cc1ccco1)S(=O)(=O)c1nnc(NC(=O)c2ccccc2)s1`, for which the Potency result is “inactive”.

In the case of `COC(=O)c1ccc(NC(=O)CCc2c(C)nc3c(c(C)nn3-c3ccc(C)cc3)c2C)cc1`, the Potency is 6.51 µM (active).

Consider `Cc1ccc(CSc2nnc(-c3cnccn3)n2C)cc1`, for which the Potency result was “inactive”.

`CNC(=O)CN1C(=O)c2cccnc2Sc2ccccc21`: the Potency result was “inactive”.

Take `CCCc1nnc(NC(=O)CCC(=O)NC2CC2)s1`: the Potency entry is “inactive”.

`COCCCNC(=O)c1ccc(CNS(=O)(=O)c2ccc(NC(C)=O)cc2)cc1`: the Potency result was “inactive”.

Turning to `COc1ccc(C2=NN(C(C)=O)C(c3ccccc3)C2)cc1` (stereo unspecified), the Potency entry is “inactive”.

Take `N=c1c2c(-c3ccccc3)c(-c3ccccc3)oc2ncn1Cc1ccco1`: the Potency was 20.6 µM (active).

As for `CC(C)(CNC(=O)c1ccc(Cl)c(S(=O)(=O)N2CCc3ccccc3C2)c1)N1CCOCC1`, the Potency is 23.1 µM (active).

Regarding `Cc1ccccc1N1CCN(CCCOc2ccc3c(C)cc(=O)oc3c2)CC1`, the Potency was 16.4 µM (active).

`CCCCN(CCCC)CCNC(=O)CN1C(=O)COc2ccc(S(=O)(=O)N3CCOCC3)cc21`: the Potency entry was “inactive”.

As for `CCOC(=O)c1c(N)n(-c2cccc(C)c2C)c2nc3ccccc3nc12`, the Potency entry is “inactive”.

`COc1ccc(/C=N/NC(=O)CNC(=O)c2ccc(S(=O)(=O)N3CCCC3)cc2)c(OC)c1`: the Potency entry is “inactive”.

Consider `Cc1ccccc1CN1CCNC(=O)C1CC(=O)NCCC1=CCCCC1` (stereo unspecified), for which the Potency result is “inactive”.

Turning to `COc1ccc(-c2nnc(SCc3cccnc3)o2)cc1`, the Potency result is “inactive”.

Regarding `CC(C)OC(=O)Cn1nc(C(F)(F)F)c2c1CCCC2`, the Potency result was “inactive”.

Consider `COc1ccc(C(=O)NCc2ccc(Cl)cc2)cc1S(=O)(=O)N1CCCC1`, for which the Potency result was “inactive”.

In the case of `COc1ccc(CCNC(=O)c2ccc3c(c2)sc2nc(-c4ccc(C)cc4)cn23)cc1OC`, the Potency was 5.17 µM (active).

Take `Cc1ccc(C)c(NC(=O)C2CCCN(S(=O)(=O)c3cn(C)cn3)C2)c1` (stereo unspecified): the Potency result was “inactive”.

In the case of `CN(Cc1ccc2nsnc2c1)Cc1nc(Cc2cccc(F)c2)no1`, the Potency entry is “inactive”.

For the compound `COc1ccc(-c2nnc(SC(=O)N3c4ccccc4Sc4ccccc43)o2)cc1`, the Potency is 7.94 µM (active).

Regarding `COc1ccc(CCNC(=O)CCNS(=O)(=O)c2cc(Br)cnc2N)cc1OC`, the Potency result is “inactive”.

Regarding `OC[C@@H]1CN(Cc2cccs2)C[C@H](n2cnc3c(Nc4ccccc4)ncnc32)O1`, the Potency result was “inactive”.

Take `CCCCCOc1ccc(/C=C/C(=O)NCCc2nc3ccccc3[nH]2)cc1OC`: the Potency is 9.2 µM (active).

As for `Cc1cc(C)nc(Nc2n[nH]c(-c3ccccc3N)n2)n1`, the Potency result was “inactive”.

Regarding `COc1cn(CC(=O)Nc2cccc(C)c2C)c(CN2CCCCC2)cc1=O`, the Potency result was “inactive”.

As for `COc1ccc(OCCCCN2CCC(C)CC2)cc1`, the Potency entry was “inactive”.

Take `N[C@@H](Cc1ccccc1)C(=O)N1CCC(C(=O)NCC(=O)Nc2ccc(F)cc2)CC1`: the Potency result was “inactive”.

`Cc1cccc(OP(=O)(Nc2c(C)n(C)n(-c3ccccc3)c2=O)Oc2cccc(C)c2)c1`: the Potency result is “inactive”.

Turning to `Nc1ccccc1N`, the Potency was 7.7 µM (active).

For the compound `CC(NC(=O)c1ccccc1)C(=O)Nc1ccccc1` (stereo unspecified), the Potency entry is “inactive”.

As for `COc1ccc(OC)c(CNC(=O)C2CCCN(c3nc4ccccc4o3)C2)c1` (stereo unspecified), the Potency result is “inactive”.

Turning to `Cc1cccc(CC(=O)Nc2c3c(nn2-c2cccc(Cl)c2)CS(=O)C3)c1` (stereo unspecified), the Potency entry is “inactive”.

`CC(C)(C)c1ccc(/C=C/C(=O)NCCCn2ccnc2)cc1`: the Potency was 16.4 µM (active).

As to `CCCc1ccc(OCC(=O)NNC(=S)NC(=O)c2ccco2)cc1`, the Potency was 20.6 µM (active).

Consider `COc1cc([N+](=O)[O-])cc([N+](=O)[O-])c1NC(=O)N1CCOCC1`, for which the Potency entry was “inactive”.

Source of the values: PubChem BioAssay AID686978 (National Center for Advancing Translational Sciences (NCATS), 2013).
